Sampled rows, rich in hits. Any-hit rate of the full collection: about 19%.
HT1080 IDH1KD tx: HT-1080 IDH1 knockdown cell toxicity (counter line); 360,000 compounds, 2% hits; Potency, µM (series often up to 46.1 µM), usual class: cytotoxic; HT-1080 IDH1 knockdown viability, ATP luminescence, 48 h
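Cytotoxicity counter-line: IDH1KD HT-1080, 48 h, CellTiter-Glo. Curves classed by r2, magnitude and activity.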
KB-V1 cytotox: kills drug-selected multidrug resistant KB-V1 cells; KB-V1 MDR cells viability, CellTiter-Glo, 72 h; Potency, µM (top dose mostly 46.1 µM), usual class: cytotoxic; 400,000 compounds, 3.4% hits; AID 1347076; note: nearly all actives have a fitted effect of over 60% in size
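Cells of the MDR subline KB-V1 are plated, dosed with compound at multiple concentrations, and incubated 72 h at 37 degrees C; CellTiter-Glo is then added and luminescence read after 10 min.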
TDP1 cell noCPT: qHTS for Inhibitors of human tyrosyl-DNA phosphodiesterase 1 (TDP1): qHTS in cells in absence of CPT; DT40 Tdp1-/- hTDP1 cells, no CPT, ATP luminescence, 48 h; Potency, µM (highest dose often 46.2 µM), usual class: inhibitors; 420,000 compounds, 15% hits; AID 686978, 2013; note: nearly all actives have a fitted effect of over 55% in size
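Cells were dispensed at 400 per well, compounds added by pin tool, plates incubated ≥48 hr at 37 °C, then CellTiter-Glo added for 30 min at room temperature before luminescence reading. Line: DT40 Tdp1-/- complemented with hTDP1; camptothecin omitted.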
DT40 TDP1 CPT: DT40-hTDP1 cell growth loss with CPT. Potency, µM (titrated, usually from 46.2 µM), most hits filed as inhibitors. 420,000 compounds, 12% hits. chicken DT40 Tdp1-/-;hTDP1 cells + 20 nM CPT, ATP luminescence, 48 h; note: nearly all actives have a fitted effect of over 55% in size
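Chicken DT40 Tdp1-/- cells stably complemented with human TDP1 were seeded at 400 cells/well in medium containing 20 nM camptothecin, exposed to pin-transferred compounds, and grown at 37 °C for at least 48 hr. Viability was read as ATP luminescence.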
KB-3-1 tox: KB-3-1 parental cell cytotoxicity. KB-3-1 viability, CellTiter-Glo ATP luminescence, 72 h. Potency, µM (top dose mostly 46.1 µM), actives largely listed as cytotoxic. 400,000 compounds, 1.4% hits. AID 1347075; note: nearly all actives have a fitted effect of over 60% in size
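Cytotoxicity measured as CellTiter-Glo luminescence after 72 h at 37 C. Compound titrations were pinned onto drug-naive KB-3-1 parental adenocarcinoma cells grown in DMEM with 10% FBS, and normalized data fitted to concentration-response curves.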
HT1080NT lethal: kills 2HG-producing HT-1080-NT fibrosarcoma cells; HT-1080-NT fibrosarcoma viability, CellTiter-Glo ATP luminescence, 48 h; Potency, µM (titrated, usually from 46.1 µM), usual class: cytotoxic; 360,000 compounds, 1.6% hits; AID 686970;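 note: NT is the 2HG producing partner of a matched IDH1 knockdown line; nearly all actives have a fitted effect of over 55% in size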
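Viability of the 2HG-overproducing fibrosarcoma line after 48 hours of compound exposure at 37 degrees C was determined by luminescence with CellTiter-Glo, and concentration-effect curves were then fitted and categorized.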
Hits are given with their value; - = inactive; ? = inconclusive; . = no result shown; [ ] = another dose, or the depositor's remark. Calls come from the whole dose curve; as a rule, active = well fitted curve in the direction sought with a large enough effect; inconclusive = small, poorly fitted or top-dose-only effect, or another doubt; inactive = no such curve, though single readings can be large; an effect the other way counts as inactive or inconclusive.

SMILES | HT1080 IDH1KD tx | KB-V1 cytotox | TDP1 cell noCPT | DT40 TDP1 CPT | KB-3-1 tox | HT1080NT lethal
Cc1cc(C)c2cc(C=O)c(Cl)nc2c1 | - | ? | 1µM | 1.2µM | ? | ?
CC(C)c1ccc(Nc2nc(N3CCOCC3)nc(N3CCOCC3)n2)cc1 | - | - | 18.4µM | 18.4µM | - | -
Cc1cccc(OCC(=O)Nc2ccc(Cl)c(-c3nc4ccccc4[nH]3)c2)c1 | . | - | ? | ? | - | .
Cc1ccc(Nc2nc(N3CCOCC3)nc(N3CCOCC3)n2)cc1 | - | ? | 18.4µM | 18.4µM | - | -
COc1ccc(OC)c(CCNC(=O)c2ccc3c(c2)N(Cc2ccccc2)CCS3)c1 | - | ? | 16µM | 23µM | ? | -
Cc1cccc(NS(=O)(=O)c2cccc(C(=O)N3CCCCCC3)c2)c1 | - | - | ? | ? | - | -
COc1ccc(NC(=O)c2cc3c(C)nn(-c4ccccc4)c3s2)c(OC)c1 | . | - | ? | ? | - | .
O=C(CC1CCCCC1)Nc1ccccc1-c1ccccc1 | - | - | 21µM | ? | - | -
CC1CC(N(C(=O)c2ccco2)c2ccccc2)c2ccccc2N1 (stereo not drawn) | ? | - | 15µM | ? | - | -
O=C(Nc1ccc2c(c1)OCO2)c1cc(C2CCCCN2C(=O)c2ccc(Cl)cc2)on1 (stereo not drawn) | - | - | 21µM | 21µM | - | -
CC(Oc1ccccc1F)C(=O)NNC(=O)Cc1ccc(S(=O)(=O)N2CCOCC2)s1 (stereo not drawn) | - | - | - | ? | - | -
COc1ccccc1S(=O)(=O)N(C)C[C@H]1OCc2cnnn2CCCC(=O)N([C@@H](C)CO)C[C@@H]1C | - | - | - | - | - | -
COc1ccc(NC(=O)CC(c2ccc(F)cc2)c2ccc(OC(C)C)cc2)cc1 (stereo not drawn) | - | ? | 20.6µM | ? | - | -
COc1ccc(C2CC(c3cccs3)=NN2C(=O)c2ccccc2)cc1OC (stereo not drawn) | - | - | - | - | - | -
COC(=O)c1c(NC(NC(=O)C(C)(C)C)C(Cl)(Cl)Cl)sc2c1CCC2 (stereo not drawn) | ? | - | ? | ? | - | ?
Cc1cc(C)cc(-n2c(SC(C)C(=O)NCc3ccc4c(c3)OCO4)nc3ccccc3c2=O)c1 (stereo not drawn) | - | - | 14.6µM | 13µM | ? | -
CCNc1ncc2nc(-c3ccc(Cl)cc3)c(=O)n(C[C@H]3CCCO3)c2n1 | . | . | - | - | . | .
COc1ccc(CSC(=S)NNc2ccccc2)cc1 | 13µM | - | 18µM | ? | ? | ?
O=C(CSc1ccc(Cl)cc1)Nc1ccc(N2CCN(c3ccccc3)CC2)c(F)c1 | -[9.24 µM] | - | ? | ? | - | -
CC(NC(=O)c1ccco1)c1nnc2n1CCN(Cc1cccc(Cl)c1)CC2 (stereo not drawn) | . | . | - | -[9.04 µM] | . | .
Cc1ccc(NC(=O)CNc2cccc(Br)c2)cc1S(=O)(=O)N1CCOCC1 | - | - | 16.4µM | ? | ? | -
CN(C)Cc1csc(NC(=O)Nc2cccc(C(F)(F)F)c2)n1 | ? | - | 18.4µM | 14.6µM | - | ?
Cc1ccc(Nc2nc(-c3ccc(S(=O)(=O)N4CCCC4)cc3)cs2)cc1C | ? | 2.6µM | 21µM | ? | 7.3µM | ?
CCOc1ccc(OCC)c(NC(=O)CN2CCN(CC(=O)NC(C)C)CC2)c1 | - | - | ? | 14.6µM | - | -
O=C1NC[C@H](Cc2ccccc2)N(C[C@@H]2CCCN2C[C@H](Cc2ccc(O)cc2)N2C[C@H](Cc3ccc(O)cc3)N(CC3CCCCC3)C(=O)C2=O)C1=O | ? | - | 23.1µM | ? | - | ?
SMILES | HT1080 IDH1KD tx | KB-V1 cytotox | TDP1 cell noCPT | DT40 TDP1 CPT | KB-3-1 tox | HT1080NT lethal
CC(C)C[C@H]1CN([C@@H](Cc2ccccc2)CN2CCC[C@@H]2CN2C(=O)C(=O)NC[C@@H]2Cc2ccccc2)C(=O)C(=O)N1CC1CCCCC1 | 16.4µM | - | 16.4µM | 20.6µM | ? | ?
O=C(CCC1CCN(C(=O)c2cc(C(F)(F)F)ccc2Cl)CC1)NC1CC1 | - | - | - | - | - | -
CCOC(=O)CSc1ccc2ccccc2n1 | - | - | - | - | - | -
O=C(Cn1nc2ccccc2n1)N1CCOc2ccc(CN3CCc4sccc4C3)cc2C1 | . | . | - | -[9.04 µM] | . | .
FC(F)(F)c1ccccc1-c1nc(N2CCOCC2)c2ccccc2n1 | . | . | - | - | . | .
CCOC(=O)c1cc(CC)sc1NC(=O)C(c1ccccc1)c1ccccc1 | - | - | ? | ? | - | -
Cn1c(SCC(=O)c2ccc3c(c2)Cc2ccccc2-3)nnc1-c1ccccc1 | - | - | 29µM | - | - | -
CC(C)c1ccc(C2NC(=O)c3ccccc3O2)cc1 (stereo not drawn) | - | - | - | - | - | -
Cc1ccc(C)c(NS(=O)(=O)c2ccccc2C)c1 | - | - | - | - | - | -
Cc1cc(C)n(-c2ccc(C(=O)N3CCN(S(=O)(=O)c4ccc(C(C)C)cc4)CC3)cc2)n1 | - | - | 15µM | ? | - | -
Cc1cc(C)cc(CC(=O)N2CCC2(C)C(=O)NS(=O)(=O)c2ccc(C(C)(C)C)cc2)c1 (stereo not drawn) | - | - | - | - | - | -

Source: PubChem (National Center for Advancing Translational Sciences (NCATS))
